Tests used:
Test in all cases: log2 ratio of Biotin-Ahx-Ub-VS probe labelling (fragment/DMSO); higher = less target engagement (more negative = stronger competition), active = hit call of the paper (q ≤ 0.05, log2 ratio ≤ -1)
Conditions in all cases: compound concentration: 200 uM; treatment time: 3 h
[1] = target: USP34 (UniProt Q70CQ2)
Procedure, shortened: (§1)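 HEK293T lysate in Tris/CHAPS/IGEPAL buffer with protease inhibitors (495 µg per sample) was given fragment at 200 µM or vehicle for 3 h, in triplicate. It then received Biotin-Ahx-Ub-VS at 0.5 µM final for 1 h. Labelled DUBs were NeutrAvidin-enriched, digested with LysC and trypsin, and run by diaPASEF LC-MS/MS. Values are average log2 fragment/vehicle ratios by unpaired t-test on global-median-normalised Spectronaut quantities of proteins with ≥2 unique peptides.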

[2] = target: T1, USP36 (UniProt Q9P275)
T1 sequence (whole entry): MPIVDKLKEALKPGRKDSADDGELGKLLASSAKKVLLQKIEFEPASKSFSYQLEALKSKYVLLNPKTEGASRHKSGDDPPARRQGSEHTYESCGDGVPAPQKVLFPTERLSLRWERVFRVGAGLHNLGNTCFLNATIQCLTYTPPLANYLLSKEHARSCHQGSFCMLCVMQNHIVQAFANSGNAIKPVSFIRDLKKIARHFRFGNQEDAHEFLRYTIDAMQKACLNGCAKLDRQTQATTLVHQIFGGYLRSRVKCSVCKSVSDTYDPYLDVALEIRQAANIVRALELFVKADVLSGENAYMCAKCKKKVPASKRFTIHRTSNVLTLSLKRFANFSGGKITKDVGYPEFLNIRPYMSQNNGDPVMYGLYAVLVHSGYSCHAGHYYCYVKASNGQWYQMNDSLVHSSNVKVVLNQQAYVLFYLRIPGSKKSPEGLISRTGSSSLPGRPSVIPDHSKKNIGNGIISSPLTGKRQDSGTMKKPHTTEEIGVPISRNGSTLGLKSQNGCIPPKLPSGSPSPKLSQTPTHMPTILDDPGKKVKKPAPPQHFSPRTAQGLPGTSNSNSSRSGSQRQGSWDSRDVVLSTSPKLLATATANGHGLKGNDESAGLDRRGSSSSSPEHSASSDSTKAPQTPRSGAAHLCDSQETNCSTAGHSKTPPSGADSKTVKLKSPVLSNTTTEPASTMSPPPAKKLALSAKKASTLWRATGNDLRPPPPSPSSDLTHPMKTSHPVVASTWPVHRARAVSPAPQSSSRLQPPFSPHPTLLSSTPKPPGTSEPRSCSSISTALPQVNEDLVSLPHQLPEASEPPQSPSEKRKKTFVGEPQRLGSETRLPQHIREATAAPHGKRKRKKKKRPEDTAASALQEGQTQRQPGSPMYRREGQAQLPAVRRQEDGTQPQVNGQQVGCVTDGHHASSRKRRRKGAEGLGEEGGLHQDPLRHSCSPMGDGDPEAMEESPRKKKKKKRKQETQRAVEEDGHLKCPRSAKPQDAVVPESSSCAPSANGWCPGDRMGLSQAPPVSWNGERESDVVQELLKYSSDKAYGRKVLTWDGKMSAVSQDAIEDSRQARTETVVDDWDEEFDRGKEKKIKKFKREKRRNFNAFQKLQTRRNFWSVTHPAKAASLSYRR
Procedure, shortened: as §1

[3] = target: T2, USP38 (UniProt Q8NB14)
T2 sequence (whole entry): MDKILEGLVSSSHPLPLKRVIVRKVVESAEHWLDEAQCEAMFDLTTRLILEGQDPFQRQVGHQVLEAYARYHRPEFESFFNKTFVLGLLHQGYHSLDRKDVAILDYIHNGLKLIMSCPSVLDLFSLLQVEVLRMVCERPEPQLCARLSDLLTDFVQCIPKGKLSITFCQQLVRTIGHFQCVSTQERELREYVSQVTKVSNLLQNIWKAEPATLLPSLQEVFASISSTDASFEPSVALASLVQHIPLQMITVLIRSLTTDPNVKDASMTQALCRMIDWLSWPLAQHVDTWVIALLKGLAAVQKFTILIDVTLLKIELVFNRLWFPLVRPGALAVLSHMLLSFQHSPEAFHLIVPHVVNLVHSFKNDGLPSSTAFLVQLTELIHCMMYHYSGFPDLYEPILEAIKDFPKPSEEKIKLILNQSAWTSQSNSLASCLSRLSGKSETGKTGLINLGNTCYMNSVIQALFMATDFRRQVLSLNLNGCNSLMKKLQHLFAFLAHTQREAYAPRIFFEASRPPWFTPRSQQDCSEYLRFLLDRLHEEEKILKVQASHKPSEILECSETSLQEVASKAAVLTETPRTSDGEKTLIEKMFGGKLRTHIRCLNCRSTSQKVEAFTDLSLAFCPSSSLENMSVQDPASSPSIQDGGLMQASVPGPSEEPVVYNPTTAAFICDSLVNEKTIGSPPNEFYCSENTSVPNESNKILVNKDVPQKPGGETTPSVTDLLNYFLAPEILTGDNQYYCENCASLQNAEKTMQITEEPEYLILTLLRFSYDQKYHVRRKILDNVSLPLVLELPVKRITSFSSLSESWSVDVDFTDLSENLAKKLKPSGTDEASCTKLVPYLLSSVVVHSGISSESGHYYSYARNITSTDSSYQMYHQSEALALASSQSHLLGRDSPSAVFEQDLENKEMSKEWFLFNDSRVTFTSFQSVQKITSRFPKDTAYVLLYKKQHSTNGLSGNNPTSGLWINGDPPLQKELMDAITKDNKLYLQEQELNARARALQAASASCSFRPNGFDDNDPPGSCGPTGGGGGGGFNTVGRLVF
Procedure, shortened: as §1

[4] = target: T3, USP39 (UniProt Q53GS9)
T3 sequence (whole entry): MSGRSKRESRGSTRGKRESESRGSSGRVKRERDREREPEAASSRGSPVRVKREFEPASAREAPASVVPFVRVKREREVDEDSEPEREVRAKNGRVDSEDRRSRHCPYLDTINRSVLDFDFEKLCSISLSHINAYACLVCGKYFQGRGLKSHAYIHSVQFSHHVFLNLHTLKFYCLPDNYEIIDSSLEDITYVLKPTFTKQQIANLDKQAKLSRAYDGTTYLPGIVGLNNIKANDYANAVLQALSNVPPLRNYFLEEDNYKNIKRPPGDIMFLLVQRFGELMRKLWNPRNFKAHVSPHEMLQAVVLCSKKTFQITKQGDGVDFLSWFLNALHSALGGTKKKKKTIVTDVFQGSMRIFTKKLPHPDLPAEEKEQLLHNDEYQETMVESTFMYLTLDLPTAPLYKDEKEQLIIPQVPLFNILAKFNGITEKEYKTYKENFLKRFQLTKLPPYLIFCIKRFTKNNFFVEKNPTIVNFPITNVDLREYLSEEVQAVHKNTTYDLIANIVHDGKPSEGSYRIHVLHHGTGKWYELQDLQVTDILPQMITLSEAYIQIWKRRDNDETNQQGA
Procedure, shortened: as §1

[5] = target: T4, USP4 (UniProt Q13107)
T4 sequence (whole entry): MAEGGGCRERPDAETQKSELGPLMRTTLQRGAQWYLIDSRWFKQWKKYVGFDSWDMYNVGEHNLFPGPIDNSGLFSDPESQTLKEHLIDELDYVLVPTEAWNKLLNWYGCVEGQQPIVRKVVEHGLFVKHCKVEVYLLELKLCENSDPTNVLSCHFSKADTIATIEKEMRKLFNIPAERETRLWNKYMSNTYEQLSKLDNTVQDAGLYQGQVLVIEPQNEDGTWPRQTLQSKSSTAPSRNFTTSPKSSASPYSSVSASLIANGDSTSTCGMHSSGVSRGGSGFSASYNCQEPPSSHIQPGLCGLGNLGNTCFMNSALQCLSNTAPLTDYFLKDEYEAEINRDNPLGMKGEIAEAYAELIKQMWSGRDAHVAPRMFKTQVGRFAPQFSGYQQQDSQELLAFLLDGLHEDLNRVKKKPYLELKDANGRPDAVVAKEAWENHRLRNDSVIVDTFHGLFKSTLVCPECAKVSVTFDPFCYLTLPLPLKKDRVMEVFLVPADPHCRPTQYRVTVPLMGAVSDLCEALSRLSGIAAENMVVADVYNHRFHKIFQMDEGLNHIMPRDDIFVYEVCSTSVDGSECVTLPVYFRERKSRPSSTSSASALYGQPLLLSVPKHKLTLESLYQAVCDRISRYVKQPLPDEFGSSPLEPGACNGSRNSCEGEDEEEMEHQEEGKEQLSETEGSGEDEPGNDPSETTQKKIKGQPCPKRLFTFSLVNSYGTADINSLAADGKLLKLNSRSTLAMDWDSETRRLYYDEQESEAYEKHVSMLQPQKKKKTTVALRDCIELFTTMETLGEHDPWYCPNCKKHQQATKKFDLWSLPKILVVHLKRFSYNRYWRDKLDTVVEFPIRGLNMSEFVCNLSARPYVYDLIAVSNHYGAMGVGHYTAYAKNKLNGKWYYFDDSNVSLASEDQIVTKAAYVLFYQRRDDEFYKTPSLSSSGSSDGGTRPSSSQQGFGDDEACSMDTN
Procedure, shortened: as §1

Measured: log2 ratio of Biotin-Ahx-Ub-VS probe labelling

Chain of USP34 (Q70CQ2 whole entry, the tested form may be a part): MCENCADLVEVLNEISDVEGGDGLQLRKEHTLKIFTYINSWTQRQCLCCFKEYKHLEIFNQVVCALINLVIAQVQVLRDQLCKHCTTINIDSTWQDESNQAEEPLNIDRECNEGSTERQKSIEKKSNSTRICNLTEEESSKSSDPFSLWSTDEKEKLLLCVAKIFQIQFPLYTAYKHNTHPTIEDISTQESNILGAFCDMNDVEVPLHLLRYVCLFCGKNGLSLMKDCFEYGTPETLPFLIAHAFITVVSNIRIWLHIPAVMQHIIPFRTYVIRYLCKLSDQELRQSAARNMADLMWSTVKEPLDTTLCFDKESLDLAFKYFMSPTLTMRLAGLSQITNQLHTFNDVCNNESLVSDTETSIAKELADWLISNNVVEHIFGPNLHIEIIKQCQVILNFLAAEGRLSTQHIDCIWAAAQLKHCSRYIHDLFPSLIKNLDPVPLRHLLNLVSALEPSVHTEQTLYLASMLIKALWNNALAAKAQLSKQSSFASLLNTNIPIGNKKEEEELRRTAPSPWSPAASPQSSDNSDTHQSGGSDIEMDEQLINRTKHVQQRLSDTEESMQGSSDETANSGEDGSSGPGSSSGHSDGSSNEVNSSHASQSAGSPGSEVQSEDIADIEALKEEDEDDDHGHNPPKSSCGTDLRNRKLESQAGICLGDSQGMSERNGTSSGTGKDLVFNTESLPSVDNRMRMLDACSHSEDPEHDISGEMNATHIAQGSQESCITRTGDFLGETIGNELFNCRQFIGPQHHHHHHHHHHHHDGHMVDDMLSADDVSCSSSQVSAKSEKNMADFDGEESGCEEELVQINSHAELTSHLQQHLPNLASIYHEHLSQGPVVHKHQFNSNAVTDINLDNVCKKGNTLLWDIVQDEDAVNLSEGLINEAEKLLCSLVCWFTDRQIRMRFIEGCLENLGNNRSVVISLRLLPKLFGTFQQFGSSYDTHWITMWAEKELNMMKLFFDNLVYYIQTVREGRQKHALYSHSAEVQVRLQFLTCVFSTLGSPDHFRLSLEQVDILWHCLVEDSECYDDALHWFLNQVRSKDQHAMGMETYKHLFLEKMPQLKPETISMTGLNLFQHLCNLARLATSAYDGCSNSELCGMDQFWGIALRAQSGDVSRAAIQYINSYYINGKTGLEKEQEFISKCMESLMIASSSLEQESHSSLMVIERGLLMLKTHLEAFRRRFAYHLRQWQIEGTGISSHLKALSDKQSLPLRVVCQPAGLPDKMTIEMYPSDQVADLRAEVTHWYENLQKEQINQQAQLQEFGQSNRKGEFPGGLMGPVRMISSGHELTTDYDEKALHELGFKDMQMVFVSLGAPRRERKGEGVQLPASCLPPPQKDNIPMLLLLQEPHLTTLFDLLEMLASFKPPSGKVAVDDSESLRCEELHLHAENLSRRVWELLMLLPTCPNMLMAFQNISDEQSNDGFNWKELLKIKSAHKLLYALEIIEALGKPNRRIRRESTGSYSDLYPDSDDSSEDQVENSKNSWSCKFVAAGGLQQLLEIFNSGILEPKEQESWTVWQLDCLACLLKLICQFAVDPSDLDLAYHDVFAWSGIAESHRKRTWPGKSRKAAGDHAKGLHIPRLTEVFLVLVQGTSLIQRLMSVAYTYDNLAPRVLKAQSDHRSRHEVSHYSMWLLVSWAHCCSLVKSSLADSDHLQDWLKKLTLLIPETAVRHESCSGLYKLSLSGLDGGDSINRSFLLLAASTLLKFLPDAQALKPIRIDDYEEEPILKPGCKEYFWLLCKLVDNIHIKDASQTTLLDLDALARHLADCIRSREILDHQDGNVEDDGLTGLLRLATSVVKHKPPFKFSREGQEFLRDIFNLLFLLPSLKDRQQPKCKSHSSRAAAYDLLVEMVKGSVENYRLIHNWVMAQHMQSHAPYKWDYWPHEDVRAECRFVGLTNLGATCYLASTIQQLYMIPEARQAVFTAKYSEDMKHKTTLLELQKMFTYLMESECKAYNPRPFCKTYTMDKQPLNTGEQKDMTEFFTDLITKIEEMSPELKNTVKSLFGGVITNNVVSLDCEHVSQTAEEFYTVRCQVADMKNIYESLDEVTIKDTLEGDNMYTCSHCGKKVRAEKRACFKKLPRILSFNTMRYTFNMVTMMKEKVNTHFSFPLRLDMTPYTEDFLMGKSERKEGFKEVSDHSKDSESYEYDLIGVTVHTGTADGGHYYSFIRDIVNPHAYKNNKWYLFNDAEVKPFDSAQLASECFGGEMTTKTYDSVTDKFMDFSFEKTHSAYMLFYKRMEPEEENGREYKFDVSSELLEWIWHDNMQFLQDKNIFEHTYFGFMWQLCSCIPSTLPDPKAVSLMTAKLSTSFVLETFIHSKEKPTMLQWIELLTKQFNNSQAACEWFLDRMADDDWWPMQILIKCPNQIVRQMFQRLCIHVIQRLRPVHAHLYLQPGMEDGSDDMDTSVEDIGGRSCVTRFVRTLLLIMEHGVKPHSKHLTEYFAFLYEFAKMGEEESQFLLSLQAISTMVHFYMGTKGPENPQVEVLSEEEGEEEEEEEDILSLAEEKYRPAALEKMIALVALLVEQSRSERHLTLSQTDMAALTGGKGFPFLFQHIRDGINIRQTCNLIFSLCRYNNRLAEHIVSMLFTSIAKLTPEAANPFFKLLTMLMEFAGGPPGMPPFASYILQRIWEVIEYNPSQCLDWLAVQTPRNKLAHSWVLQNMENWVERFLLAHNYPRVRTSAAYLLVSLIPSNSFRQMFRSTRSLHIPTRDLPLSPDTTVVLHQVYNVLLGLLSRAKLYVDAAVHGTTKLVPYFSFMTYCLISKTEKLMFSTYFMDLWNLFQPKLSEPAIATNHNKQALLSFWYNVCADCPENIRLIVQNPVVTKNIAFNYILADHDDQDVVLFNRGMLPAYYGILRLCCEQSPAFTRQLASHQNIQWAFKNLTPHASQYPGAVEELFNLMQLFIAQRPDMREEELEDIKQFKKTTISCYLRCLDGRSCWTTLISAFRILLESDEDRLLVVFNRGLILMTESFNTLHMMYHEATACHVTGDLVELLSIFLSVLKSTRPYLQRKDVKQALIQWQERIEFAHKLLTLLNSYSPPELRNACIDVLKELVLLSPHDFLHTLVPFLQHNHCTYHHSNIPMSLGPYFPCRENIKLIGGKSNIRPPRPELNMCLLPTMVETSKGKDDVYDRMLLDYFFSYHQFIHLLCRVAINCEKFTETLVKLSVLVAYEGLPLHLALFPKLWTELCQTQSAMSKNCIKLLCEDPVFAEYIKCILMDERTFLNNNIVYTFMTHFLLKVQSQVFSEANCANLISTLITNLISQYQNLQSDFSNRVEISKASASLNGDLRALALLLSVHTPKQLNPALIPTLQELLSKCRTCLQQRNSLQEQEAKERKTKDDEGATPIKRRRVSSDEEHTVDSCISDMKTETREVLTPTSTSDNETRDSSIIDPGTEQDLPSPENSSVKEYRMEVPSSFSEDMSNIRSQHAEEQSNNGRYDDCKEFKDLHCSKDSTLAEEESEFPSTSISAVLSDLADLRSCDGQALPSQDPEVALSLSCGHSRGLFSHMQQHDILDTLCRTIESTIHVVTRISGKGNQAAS

O=C(CCl)NCc1ccc(Cl)cc1
inactive: [1] -0.211 | [2] 0.0776 | [3] -0.0243 | [4] -0.155 | [5] 0.0847
